The supplement of paper PMC6522484
± gives the standard deviation of the averaged measurements.

Experiments:
[1] = system: DLD1; experiment: cell viability (CellTiter-Glo) relative to plate median (fraction of plate median); higher = more viable cells; settings: 5 µM; treatment time 24 h; reporter: 7TFP
How it was run: (§1)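 Normalisation used webcellHTS2 in additive mode without log transformation, scaling each well's luminescence to the plate median. The luminescence was firefly luciferase or CellTiterGlo, read on a Tecan F500 from parallel plates of colorectal cancer cells stably transduced with lentiviral TCF/Wnt firefly luciferase reporters. Those cells had been given library compounds at a final 5 µM for 24 h, and two independent replicates were averaged.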

[2] = system: HCT116; experiment: as above; settings: 5 µM; treatment time 24 h; reporter: TCF4/Wnt
How it was run: as §1

[3] = system: SW480; experiment: as above; settings: 5 µM; treatment time 24 h; reporter: 7TFP
How it was run: as §1

[4] = system: DLD1; experiment: TCF/Wnt firefly luciferase reporter signal relative to plate median (fraction of plate median); higher = higher Wnt reporter signal; settings: 5 µM; treatment time 24 h; reporter: 7TFP
How it was run: as §1

[5] = system: SW480; experiment: as above; settings: 5 µM; treatment time 24 h; reporter: 7TFP
How it was run: as §1

SMILES | cell viability [1] | cell viability [2] | cell viability [3] | TCF/Wnt firefly luciferase reporter signal [4] | TCF/Wnt firefly luciferase reporter signal [5]
Nc1ccc([As](=O)(O)O)cc1 | 1.01 ± 0.021 | 1.09 ± 0.092 | 0.941 ± 0.04 | 0.976 ± 0.063 | 0.962 ± 0.028
COC(=O)C1=CO[C@@H](C)[C@@H]2CN3CC[C@@]4(C(=O)Nc5ccccc54)[C@H]3C[C@H]12 | 1.1 ± 0.085 | 1.07 ± 0.014 | 1.08 ± 0.035 | 1.02 ± 0.12 | 0.96 ± 0.028
CC(C)=CC1C(C(=O)OCc2cccc(Oc3ccccc3)c2)C1(C)C (stereo not given) | 0.971 ± 0.02 | 1.02 ± 0.037 | 0.985 ± 0.035 | 0.988 ± 0.1 | 0.979 ± 0.0042
Oc1cccc2cccnc12 | 0.9665 ± 0.0035 | 0.967 ± 0.075 | 1.1 ± 0.028 | 1.03 ± 0.09 | 0.793 ± 0.037
C[C@H](N)[C@H](O)c1ccc(O)c(O)c1 | 0.971 ± 0.042 | 1.05 ± 0.057 | 1.09 ± 0.17 | 1.004 ± 0.0085 | 0.9685 ± 0.0078
c1ccc2c(c1)[nH]c1cnccc12 | 0.956 ± 0.041 | 1.01 ± 0.021 | 0.9715 ± 0.005 | 0.892 ± 0.19 | 0.879 ± 0.065
CC(C)=CCOc1c2occc2cc2ccc(=O)oc12 | 1.03 ± 0.086 | 0.997 ± 0.1 | 1.01 ± 0.014 | 1.12 ± 0.05 | 0.998 ± 0.16
CNC(=O)Oc1ccccc1OC(C)C | 0.98 ± 0.0071 | 0.983 ± 0.0042 | 0.986 ± 0.014 | 0.913 ± 0.19 | 1.01 ± 0.016
C=CCc1cc(OC)c2c(c1OC)OCO2 | 0.962 ± 0.15 | 0.864 ± 0.057 | 0.994 ± 0.023 | 0.876 ± 0.099 | 0.976 ± 0.033
O=C1CCC[C@@H]2[C@H]3C[C@@H](CN12)[C@@H]1CCCCN1C3.[O-][Cl+3]([O-])([O-])O | 1.01 ± 0.024 | 0.956 ± 0.053 | 0.976 ± 0.021 | 0.922 ± 0.022 | 0.97 ± 0.018
CC1C=CC=CCCC=CC=CC=CC=CC(OC2OC(C)C(O)C(N)C2O)CC2OC(O)(CC(O)C(O)CCC(O)CC(O)CC(O)CC(=O)OC(C)C(C)C1O)CC(O)C2C(=O)O (stereo not given) | 0.932 ± 0.04 | 0.906 ± 0.023 | 0.973 ± 0.031 | 0.874 ± 0.0014 | 0.762 ± 0.0092
CCOC(=O)c1cncn1[C@H](C)c1ccccc1 | 1.04 ± 0.035 | 0.987 ± 0.018 | 0.9905 ± 0.0078 | 0.965 ± 0.013 | 0.995 ± 0.022
CN1CCc2cc3c(cc2C1O)OCO3 (stereo not given) | 1.01 ± 0.026 | 1.03 ± 0.047 | 0.995 ± 0.021 | 0.956 ± 0.037 | 0.942 ± 0.064
COc1cc2c(cc1-c1cc3cc4ccoc4cc3oc1=O)OCO2 | 0.964 ± 0.03 | 0.949 ± 0.054 | 0.93 ± 0.059 | 0.973 ± 0.017 | 0.9445 ± 0.0021
CC[C@@H](C(=O)[C@@H](C)[C@@H](O)[C@H](C)[C@@H]1O[C@@H]([C@@H](CC)C(=O)O)CC[C@@H]1C)[C@H]1O[C@]2(C=C[C@@H](O)[C@]3(CC[C@@](C)([C@H]4CC[C@](O)(CC)[C@H](C)O4)O3)O2)[C@H](C)C[C@@H]1C | 0.948 ± 0.14 | 0.978 ± 0.073 | 1.07 ± 0.05 | 0.783 ± 0.11 | 0.897 ± 0.089
C[C@@H](CO)NC(=O)[C@@H]1C=C2c3cccc4[nH]cc(c34)C[C@H]2N(C)C1 | 0.983 ± 0.067 | 1.01 ± 0.061 | 0.939 ± 0.052 | 1.09 ± 0.099 | 0.98 ± 0.026
COc1cc2c3cc1Oc1c(OC)c(OC)cc4c1[C@@H](Cc1cccc(c1)Oc1ccc(c(O)c1)C[C@@H]3N(C)CC2)N(C)CC4 | 1.03 ± 0.045 | 1 ± 0.028 | 1.12 ± 0.05 | 0.9605 ± 0.00071 | 1.12 ± 0.064
COc1cc2c(c(OC)c1OC)-c1ccc(OC)c(=O)cc1[C@@H](NC(C)=O)CC2 | 1.1 ± 0.057 | 0.636 ± 0.016 | 1.22 ± 0.099 | 0.77 ± 0.22 | 0.802 ± 0.13
CC[C@@]1(O)C[C@H](O[C@H]2C[C@H](N(C)C)[C@H](O)[C@H](C)O2)c2c(cc3c(c2O)C(=O)c2c(O)cccc2C3=O)[C@H]1C(=O)OC | 1.07 ± 0.17 | 0.9035 ± 0.0064 | 1.2 ± 0.12 | 1.4 ± 0.05 | 0.842 ± 0.028
C[C@]12CC[C@H]3[C@@H](CCC4=CC(=O)CC[C@@]43C)[C@@H]1CC[C@@H]2O | 1.03 ± 0.021 | 1.15 ± 0.17 | 1.045 ± 0.0071 | 0.967 ± 0.061 | 1.04 ± 0.092
CCCC(C)C1(CC)C(=O)NC(=S)NC1=O (stereo not given) | 1.005 ± 0.0071 | 1.03 ± 0.11 | 1.02 ± 0.035 | 1.16 ± 0.15 | 0.974 ± 0.065
N=C(NCCC[C@H](N)C(=O)O)N[N+](=O)[O-] | 0.944 ± 0.14 | 0.966 ± 0.047 | 0.9515 ± 0.0064 | 1.07 ± 0.05 | 0.947 ± 0.09
NNCc1ccccc1 | 1.08 ± 0.12 | 1.1 ± 0.13 | 1.06 ± 0.028 | 1.07 ± 0.057 | 1.03 ± 0.093
C/C=C/[C@H]1O[C@@](O)([C@@H](C)[C@H](O)[C@H](C)[C@H]2OC(=O)/C(OC)=C/C(C)=C/[C@@H](C)[C@@H](O)[C@@H](C)[C@@H](O)[C@H](C)C/C(C)=C/C=C/[C@@H]2OC)C[C@@H](O[C@H]2C[C@@H](O)[C@H](OC(N)=O)[C@@H](C)O2)[C@@H]1C [Concanamycin B] | 0.935 ± 0.0085 | 0.941 ± 0.011 | 1.05 ± 0.014 | 0.9065 ± 0.0064 | 1.05 ± 0.042
CC(Cc1ccc(O)cc1)NCC(O)c1cc(O)cc(O)c1 (stereo not given) | 1.04 ± 0.068 | 1.1 ± 0.099 | 0.967 ± 0.012 | 0.9645 ± 0.0035 | 0.945 ± 0.013
C[C@]12C=CC(=O)C=C1CC[C@@H]1[C@@H]2CC[C@]2(C)C(=O)CC[C@@H]12 | 1.07 ± 0.11 | 1.09 ± 0.035 | 1.11 ± 0.078 | 1.08 ± 0.19 | 1.025 ± 0.0071
CCOP(=S)(OCC)Oc1ccc2c(C)c(Cl)c(=O)oc2c1 | 0.989 ± 0.044 | 0.983 ± 0.14 | 0.9335 ± 0.005 | 0.928 ± 0.04 | 0.89 ± 0.012
O=C(O)CC[N+](=O)[O-] [BOVINOCIDIN (3-nitropropionic acid)] | 0.951 ± 0.025 | 1.05 ± 0.042 | 0.986 ± 0.02 | 1.01 ± 0.042 | 1.05 ± 0.1
